TDP1 inh = qHTS Assay for Inhibitors of Tyrosyl-DNA Phosphodiesterase (TDP1); Tyrosyl-DNA phosphodiesterase 1 (Homo sapiens), Q9NUW8; recombinant TDP1, AlphaScreen DNA substrate cleavage; Potency, µM (doses to about 130 µM), for the others: at the top dose activity change, negative = inhibition, most hits filed as inhibitors; 350,000 compounds, 0.28% hits; also: potency is read from the fitted curve at half-maximal effect; % is scaled to controls: 0 for no effect and ±100 for the full control effect; nearly all actives have a fitted effect of over 40% in size
Target sequence (Q9NUW8 whole entry, looked up): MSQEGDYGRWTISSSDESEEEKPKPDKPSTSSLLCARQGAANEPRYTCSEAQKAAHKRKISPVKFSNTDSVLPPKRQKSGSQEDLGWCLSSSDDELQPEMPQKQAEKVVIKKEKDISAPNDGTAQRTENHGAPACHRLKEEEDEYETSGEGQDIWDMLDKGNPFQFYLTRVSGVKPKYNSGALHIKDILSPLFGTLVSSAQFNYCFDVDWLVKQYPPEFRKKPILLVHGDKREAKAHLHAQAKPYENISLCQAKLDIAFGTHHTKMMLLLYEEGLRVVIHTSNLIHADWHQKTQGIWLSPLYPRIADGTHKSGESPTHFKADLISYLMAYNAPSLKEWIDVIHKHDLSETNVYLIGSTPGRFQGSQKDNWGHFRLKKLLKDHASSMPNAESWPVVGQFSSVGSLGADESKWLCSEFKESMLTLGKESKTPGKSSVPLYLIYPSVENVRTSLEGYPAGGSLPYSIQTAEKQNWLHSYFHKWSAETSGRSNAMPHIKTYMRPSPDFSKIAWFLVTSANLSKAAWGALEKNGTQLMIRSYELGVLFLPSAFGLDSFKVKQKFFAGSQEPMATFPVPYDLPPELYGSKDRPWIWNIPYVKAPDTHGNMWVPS
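Tdp1 1 nM final; 15 min RT w/ cpd; substrate 15 nM, 5 min; beads 10 ug/ml, 10 min; AlphaScreen read. Neg ctrl: no enzyme.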
DT40 TDP1 no CPT = qHTS for Inhibitors of human tyrosyl-DNA phosphodiesterase 1 (TDP1): qHTS in cells in absence of CPT. DT40 Tdp1-/- hTDP1 cells, no CPT, ATP luminescence, 48 h. Potency, µM (titrated, usually from 46.2 µM), for inactives: at the highest dose activity change, negative = growth inhibition, actives largely listed as inhibitors. 420,000 compounds, 15% hits; also: potency is read from the fitted curve at half-maximal effect; % is scaled to controls: 0 for no effect and ±100 for the full control effect; nearly all actives have a fitted effect of over 55% in size
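A cellular qHTS used chicken DT40 cells lacking endogenous Tdp1 but carrying stably transfected human TDP1. Compounds were applied without camptothecin, and cell growth kinetics were judged by ATP-dependent luminescence after ≥48 hr.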
DT40 TDP1 CPT = qHTS for Inhibitors of human tyrosyl-DNA phosphodiesterase 1 (TDP1): qHTS in cells in presence of CPT; chicken DT40 Tdp1-/-;hTDP1 cells + 20 nM CPT, ATP luminescence, 48 h; Potency, µM (highest dose often 46.2 µM), without a hit: at the top dose activity change, negative = growth inhibition, actives largely listed as inhibitors; 420,000 compounds, 12% hits; also: potency is read from the fitted curve at half-maximal effect; % is scaled to controls: 0 for no effect and ±100 for the full control effect; nearly all actives have a fitted effect of over 55% in size
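Cell growth measured by CellTiter-Glo luminescence after a minimum 48 h, 37 C compound exposure with 20 nM CPT in Tdp1-knockout DT40 cells stably expressing hTDP1, seeded 400/well; qHTS titration format.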
HepG2 tox = qHTS for Inhibitors of TGF-b: Cytotox Counterscreen. HepG2 CAGA-GFP viability, ATP luminescence, 18 h. Potency, µM (series often up to 46.1 µM), for inactives: at the highest dose activity change, negative = cytotoxicity, actives largely listed as cytotoxic. AID 588856, 2011. 410,000 compounds, 0.76% hits; also: potency is read from the fitted curve at half-maximal effect
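HepG2 CAGA-GFP cells (1000/well, DMEM with 1% FBS) received compound, then TGF-beta at 500 pg/mL final, and were incubated 18 hours at 37 degrees C. Viability was read by CellTiter-Glo luminescence. Media-only wells were set as complete cell-killing and DMSO as no toxicity.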
IL-1B inflam inh = qHTS for Inhibitors of Inflammasome Signaling: IL-1-beta AlphaLISA Primary Screen | 360,000 compounds, 4.7% hits | THP-1 LPS/ATP IL-1B secretion, AlphaLISA, 16 h; stronger effect = lower value | activity change, % at 57.5 µM; in the data active = activity change below about -50%; inconclusive = mostly about -30% to -49%; also: % is scaled to controls: 0 for no effect and ±100 for the full control effect
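THP-1 cells pretreated 1 hr with compounds (up to 57.5 uM final), then stimulated with LPS (250 ng/mL final) plus ATP (1.25 mM final); secreted IL-1B measured by AlphaLISA after 16 hr, decreased signal indicating inhibition.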
TGFb SMAD3 inh = qHTS for Inhibitors of TGF-b; HepG2 CAGA-GFP TGF-b/SMAD3 reporter, GFP fluorescence, 18 h; TGF-beta stimulated, 500 pg/mL final; Potency, µM (doses to about 46.1 µM), without a hit: at the highest dose activity, negative = inhibition, most hits filed as inhibitors; 410,000 compounds, 1.2% hits; also: potency is read from the fitted curve at half-maximal effect; % is scaled to controls: 0 for no effect and ±100 for the full control effect; nearly all actives have a fitted effect of over 65% in size
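Read-out: total well GFP (ex488/em500-530) summed from mean per-cell fluorescence. Cells: HEPG2 CAGA-GFP, 1% FBS DMEM, 18 h at 37 degrees C with 500 pg/mL final TGF-beta. Unstimulated wells served as the full-inhibition control; stimulated DMSO wells = 0%.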
The depositor's hits bear a star; u = inconclusive; x = no result given; [ ] = another dose, or the depositor's remark. Shown are actives, neighbours in structure and some others; about 18% of the full set was active somewhere. Unless noted, calls follow the shape of the dose curve; as a rule, active = well fitted curve in the direction sought with a large enough effect; inconclusive = small, poorly fitted or top-dose-only effect, or another doubt; inactive = no such curve, though single readings can be large; an effect the other way counts as inactive or inconclusive.

SMILES	TDP1 inh	DT40 TDP1 no CPT	DT40 TDP1 CPT	HepG2 tox	IL-1B inflam inh	TGFb SMAD3 inh
O=C(NCc1ccccc1)/C(=C/c1ccc(OC(F)F)cc1)c1ccccc1	-3%	u	u	-24%	-5	0%
CC(C)c1ccc(NC(=O)C2(C)Cc3c(-c4ccc5c(c4)OCO5)ccnc3O2)cc1 (stereo not drawn)	x	u	23µM*	-40%	57	3%
Cc1ccc(NC(=S)NCC(C)CSc2ccc(Cl)cc2)cc1 (stereo not drawn)	1%	u	-4%	-6%	-20	1%
COc1ccc(C/C(C)=N/NC(=S)Nc2ccc(C)c(C)c2)cc1	3%	16µM*	16µM*	-16%	11	-7%
O=C(COC(=O)c1cc(S(=O)(=O)N2CCOCC2)ccc1O)NCc1ccc2c(c1)OCO2	-9%	0%	-10%	1%	-2	1%
C=CCNc1nc2c(c(=O)n(C)c(=O)n2C)n1CC	0%	1%	0%	-21%	9	-1%
Cc1ccc(C(=O)N/C(=C\c2ccc(Cl)cc2)C(=O)NCCCN2CCOCC2)cc1	-1%	15%	9%	3%	-3	-12%
COCCCn1c(SCC(=O)c2ccccc2)nc2ccccc2c1=O	4%	23µM*	u	-25%	-11	-18%
O=C(NC(=S)Nc1cccc(O)c1)C1CCCCC1	2%	u	-3%	-6%	u	u
CCOC(=O)c1cc(OCC)c2c(ccc3ccccc32)n1	x	u	-26%	-3%	18	-2%
Cc1ccc(OCC(O)CNC2CCCC2)c(C)c1 (stereo not drawn)	x	u	-27%	-4%	-8	-3%
N#Cc1cccc(-c2cc(NCc3cccs3)ncn2)c1	-9%[56.1 µM]	u	-30%	x	x	x
Cc1ccc2cc3cc(C(=O)N4CCCCC4C)oc3nc2c1 (stereo not drawn)	-4%	u	u	-18%	-77*	-20%
OCCCNc1ncnc2c1ncn2[C@H]1CN(Cc2ccc(-c3ccccc3)cc2)C[C@@H](CO)O1	x	21µM*	15µM*	-23%	63	-14%
CCN(CC)S(=O)(=O)c1ccc(/C=C/C(=O)OCC(=O)NNC(=O)c2ccc(OC)cc2)cc1	2%	15%	-2%	2%	12	1%
CCCCCN=Cc1c(C)[nH]n(-c2nc3ccccc3s2)c1=O	7%	4.6µM*	2.1µM*	1.4µM*	-20	-15%
CCCCCCCc1c(O)nc(SCCN(C)C)[nH]c1=O	x	0%	7%	6%	-51*	-1%
CC(=O)Nc1ccc(NC(=O)c2ccc(-c3c(C)noc3C)c3ccoc23)cc1	x	u	21µM*	-20%	-5	-1%
Cn1c(=O)[nH]c(=O)c2c1nc(N1CCN(Cc3ccccc3)CC1)n2CCCc1ccccc1	8%	16µM*	12µM*	-20%	1	-13%
COC(=O)c1ccc(OCC2c3cc(OC)c(OC)cc3CCN2C(=O)Cc2ccccc2)cc1 (stereo not drawn)	8%	16µM*	u	-6%	x	4%
Nc1nc(SCc2ccccc2)c2ncn(C3CCCCC3)c2n1	x	29µM*	u	3%	-78*	-4%
O=C(CN(CC1CCCO1)C(=O)CCC(=O)Nc1ccccn1)NCC1CCCO1 (stereo not drawn)	6%	-22%	4%	-1%	3	-7%
Cc1cc(=O)[nH]c(SCC(=O)c2ccc(C(C)C)cc2)n1	0%	18µM*	-26%	4%	22	17%
OCCN(Cc1ccccn1)Cc1ccccn1	x	u	u	4%	28	-21%
CC(=O)N(/N=C/c1cccc(C)c1)c1nc(-c2ccc(Br)cc2)cs1	-2%	u	21µM*	-9%	61	-8%
SMILES	TDP1 inh	DT40 TDP1 no CPT	DT40 TDP1 CPT	HepG2 tox	IL-1B inflam inh	TGFb SMAD3 inh
COc1ccc(Cl)cc1NC(=O)Nc1ccc(C(=O)N2CCCC2)cc1	4%	u	u	-18%	-64*	0%
COc1ccc(CCNC(=O)Cn2ccc3cc(S(=O)(=O)N4CCCCC4)ccc32)cc1OC	6%	u	u	-8%	x	-25%
COc1ccc(CCNC(=O)CCc2ccc(S(=O)(=O)NCC(C)C)cc2)cc1OC	-8%	-4%	-9%	3%	16	-4%
O=C(Nc1ccc(S(=O)(=O)NCc2ccccc2)cc1)c1ccc(Br)o1	0%	21µM*	21µM*	4%	24	-30%
Cc1ccccc1C(=O)N1CCN(c2ccc(NC(=O)c3ccc4c(c3)OCCO4)cc2)CC1	6%	23µM*	u	-12%	u	-7%
CCc1nc2ccc(C(=O)NCc3ccc4c(c3)OCO4)cn2c1N(C)CCC(C)C	x	15µM*	u	-80%	0	u
Cc1ccc(CN2CCCn3nc(C(=O)NCCc4ccc(Cl)cc4)cc3C2=O)cc1	1%	u	u	-62%	x	u
CN(C)S(=O)(=O)N1CCN(CC(=O)Nc2ccc(Br)cc2)CC1	x	-3%	-13%	6%	50	2%
Cc1nc2c(-c3ccc(F)cc3)c(C)nn2c(C)c1CCC(=O)N1CCN(c2ccc(F)cc2)CC1	6%	18µM*	18µM*	-12%	-22	u
CC(C)(C)C(=O)N1CCN(c2ncccc2C(F)(F)F)CC1	3%	-25%	-26%	-8%	20	-4%
Cc1ccc(NC(=O)c2ccc(N3CCCC3=O)cc2)cc1S(=O)(=O)N1CCCCC1	-12%	-29%	-1%	-1%	-2	-1%
O=C(NCCCN1CCOCC1)c1cc(-c2ccc(Br)cc2)nc2ccccc12	-6%[0.505 µM]	u	u	-28%	-68*	0%
